Molecules are shown by their SMILES. Where “and” joins values, the source holds several entries; their conditions need not be identical. Identical values can stand only once. Calls of active or inactive are those of the source. Cut-off read from the data, not from the text of the source, unless noted: active = parasite load remaining mostly below about 12% (no sharp cut-off); inactive = mostly above about 10%.

The first assay is described as follows: liver-stage malaria parasite growth inhibition, primary screen, cell-based, HepG2, luciferase luminescence, HepG2 viability (AID 624349).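 Note: 100% = mean of DMSO negative control wells on the same plate.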 The settings on record: P. berghei liver stage in HepG2, luciferase luminescence, concentration not given here; parasite load remaining: stronger effect = lower value; viability: measured here: HepG2 viability without parasites.
The viability is a read-out of living cells in per cent, often relative to untreated cells. For the compound `CC(C)(CO)C(O)C(=O)NCCC(=O)O` (stereo unspecified), the parasite load remaining was 190% (inactive) and the viability stood at 105%.
Consider `CCC(=O)O[C@H]1CCC2C3CCc4cc(O)ccc4C3CC[C@@]21C` (stereo partly specified), for which the viability was 66.4% and 92.8%; the parasite load remaining was 105% (inactive) and 44.5% (inactive).
`CC/C=C\C/C=C\C/C=C\C/C=C\C/C=C\CCCC(=O)OCC`: the parasite load remaining is 31% (inactive) and the viability was determined as 94%.
The matching figures for `Oc1cc(O)c2c(c1)OC(c1ccc(O)c(O)c1)C(O)C2` (stereo unspecified): 64.2% (inactive) and 97%.
The corresponding values for `CC[N+]1(C)[C@@H]2CC[C@H]1CC(OC(=O)[C@H]1CCC(C(=O)OC3C[C@H]4CC[C@@H](C3)[N+]4(C)CC)(c3ccccc3)c3ccccc31)C2` (stereo partly specified) are 96.6% (inactive) and 101%.
For `CCC(C)N1CCC2(CC1)N=c1c(c3c4c5c(C)c(O)c3c(O)c1=NC(=O)/C(C)=C/C=C/[C@H](C)[C@H](O)[C@@H](C)[C@@H](O)[C@@H](C)[C@H](OC(C)=O)[C@H](C)[C@@H](OC)/C=C/O[C@@](C)(O5)C4=O)N2` (stereo partly specified), the parasite load remaining is 81.4% (inactive) and the viability stood at 74.8%.
The matching figures for `CCC(C)[C@H]1O[C@]2(CC[C@@H]1C)C[C@@H]1C[C@@H](C/C=C(\C)[C@@H](OC3C[C@H](OC)C(O[C@H]4C[C@H](OC)[C@@H](O)[C@H](C)O4)[C@H](C)O3)[C@@H](C)/C=C/C=C3\CO[C@@H]4[C@H](O)C(C)=C[C@@H](C(=O)O1)[C@]34O)O2` (stereo partly specified): 54.4% (inactive) and 90.4%.
The matching figures for `c1ccc(-c2[nH]ncc2-c2ccnc3ccccc23)nc1`: 38% (inactive) and 62.8%.
The corresponding values for `C[C@H]1[C@H](C)CC[C@]2(C(=O)O[C@@H]3O[C@H](COC4O[C@H](CO)[C@@H](OC5O[C@@H](C)[C@H](O)[C@@H](O)[C@H]5O)[C@H](O)[C@H]4O)[C@@H](O)[C@H](O)[C@H]3O)CC[C@]3(C)C(=CC[C@@H]4[C@@]5(C)C[C@@H](O)[C@H](O)[C@@](C)(CO)C5CC[C@]43C)[C@H]12` (stereo partly specified) are 109% (inactive) and 74.2%.
Consider `CCOC(=O)Oc1c(OC)cc(C(=O)O[C@@H]2C[C@@H]3CN4CCc5c([nH]c6cc(OC)ccc56)[C@H]4C[C@@H]3[C@H](C(=O)OC)[C@H]2OC)cc1OC`, for which the parasite load remaining was -14.9% (active) and the viability amounted to 98.5%.
The corresponding values for `CC(=O)N[C@@H]1[C@@H](O[C@H](C)C(=O)O)[C@H](O)[C@@H](CO)O[C@@H]1O` are 112% (inactive) and 105%.
As to `OCCN1C[C@@H](O)[C@@H](O)C(O)C1CO` (stereo partly specified), the parasite load remaining is 147% (inactive) and 57.2% (inactive); the viability is 86.4% and 111%.
For `COc1cc2c(cc1OC)-c1[nH]nc(Nc3cccc(F)c3)c1C2`, the parasite load remaining is 37% (inactive) and the viability is 81.5%.
The matching figures for `CC(C)(C)NCC(O)COc1cccc2c1CC(O)C(O)C2` (stereo unspecified): 84.5% (inactive) and 104%.
The corresponding values for `c1ccc2c3c([nH]c2c1)[C@H]1C2CCC([C@@H]4CCCN[C@H]24)N1CC3` (stereo partly specified) are 89.2% (inactive) and 93.6%.
The corresponding values for `CC12CCC3c4ccc(OC(=O)c5ccccc5)cc4CCC3C1CCC2O` (stereo unspecified) are 35.5% (inactive) and 95.7%.
With `Oc1cccc(-c2nc(N3CCOCC3)c3sccc3n2)c1`, the viability was determined as 83.2% and the parasite load remaining is 50.9% (inactive).
The corresponding values for `CC(C)CC(=O)N[C@H](C(=O)NC(C(=O)NC(CC(C)C)[C@@H](O)CC(=O)N[C@@H](C)C(=O)N[C@@H](CC(C)C)[C@@H](O)CC(=O)O)C(C)C)C(C)C` (stereo partly specified) are 180% and 20.9% (inactive).
Take `CN1CC[C@]23c4ccccc4N[C@H]1[C@]21CCN(C)[C@H]3Nc2ccccc21`: the parasite load remaining is 122% (inactive) and the viability was 96.8%.
The corresponding values for `COc1c2ccoc2nc2c(OC)c(OC[C@@H](O)C(C)(C)O)ccc12` are 153% (inactive) and 90.5%.
As to `CC1OC(O[C@H]2/C=C/C=C/C=C/C=C/C=C/C=C/C=C/[C@H](C)[C@@H](O)[C@@H](C)[C@H](C)OC(=O)CC(O)CC(O)CCC(O)C(O)CC(O)CC3(O)C[C@H](O)C(C(=O)O)C(C2)O3)C(O)[C@H](N)C1O` (stereo partly specified), the viability is 73.8% and 92.4%; the parasite load remaining was 85.7% (inactive) and 73.7% (inactive).
As to `C=Cc1c(C)c2cc3nc(cc4[nH]c(cc5nc(cc1[nH]2)C(C)=C5CCC(=O)O)c(CCC(=O)O)c4C)[C@@]1(C)C3=CC=C(C(=O)OC)C1C(=O)OC` (stereo partly specified), the viability came out at 67.8% and the parasite load remaining is 82.4% (inactive).

Another assay can be described thus: sensitizers of A549 cells to miR-34 induction, primary screen, imaging, A549 dox-inducible miR-34, nuclei and caspase counts (AID 1347080;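 active = compounds whose cell count with miR-34 switched on is under 0.7 times the count with it off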). The settings on record: A549 miR-34 inducible, Hoechst nuclei count, 48 h; stronger effect = lower value; cell number ratio, induced over uninduced.
`CC(C)(CO)C(O)C(=O)NCCC(=O)O` (stereo unspecified): the fold change was 0.839 (inactive).
Same read-out and setting: to `CCC(=O)O[C@H]1CCC2C3CCc4cc(O)ccc4C3CC[C@@]21C` (stereo partly specified) belongs 0.912 (inactive); to `CC/C=C\C/C=C\C/C=C\C/C=C\C/C=C\CCCC(=O)OCC`, 1.01 (inactive); to `Oc1cc(O)c2c(c1)OC(c1ccc(O)c(O)c1)C(O)C2` (stereo unspecified), 0.908 (inactive).
Same read-out and setting: as for `CC[N+]1(C)[C@@H]2CC[C@H]1CC(OC(=O)[C@H]1CCC(C(=O)OC3C[C@H]4CC[C@@H](C3)[N+]4(C)CC)(c3ccccc3)c3ccccc31)C2` (stereo partly specified), the figure is 0.889 (inactive); as for `CCC(C)N1CCC2(CC1)N=c1c(c3c4c5c(C)c(O)c3c(O)c1=NC(=O)/C(C)=C/C=C/[C@H](C)[C@H](O)[C@@H](C)[C@@H](O)[C@@H](C)[C@H](OC(C)=O)[C@H](C)[C@@H](OC)/C=C/O[C@@](C)(O5)C4=O)N2` (stereo partly specified), 0.966 (inactive); as for `CCC(C)[C@H]1O[C@]2(CC[C@@H]1C)C[C@@H]1C[C@@H](C/C=C(\C)[C@@H](OC3C[C@H](OC)C(O[C@H]4C[C@H](OC)[C@@H](O)[C@H](C)O4)[C@H](C)O3)[C@@H](C)/C=C/C=C3\CO[C@@H]4[C@H](O)C(C)=C[C@@H](C(=O)O1)[C@]34O)O2` (stereo partly specified), 1.04 (inactive).
Same read-out and setting: to `c1ccc(-c2[nH]ncc2-c2ccnc3ccccc23)nc1` belongs 0.893 (inactive); to `C[C@H]1[C@H](C)CC[C@]2(C(=O)O[C@@H]3O[C@H](COC4O[C@H](CO)[C@@H](OC5O[C@@H](C)[C@H](O)[C@@H](O)[C@H]5O)[C@H](O)[C@H]4O)[C@@H](O)[C@H](O)[C@H]3O)CC[C@]3(C)C(=CC[C@@H]4[C@@]5(C)C[C@@H](O)[C@H](O)[C@@](C)(CO)C5CC[C@]43C)[C@H]12` (stereo partly specified), 0.957 (inactive).
For the compound `CCOC(=O)Oc1c(OC)cc(C(=O)O[C@@H]2C[C@@H]3CN4CCc5c([nH]c6cc(OC)ccc56)[C@H]4C[C@@H]3[C@H](C(=O)OC)[C@H]2OC)cc1OC`, the fold change is 0.795 (inactive).
On the same count and under the same terms, as for `CC(=O)N[C@@H]1[C@@H](O[C@H](C)C(=O)O)[C@H](O)[C@@H](CO)O[C@@H]1O`, the figure is 0.861 (inactive); as for `OCCN1C[C@@H](O)[C@@H](O)C(O)C1CO` (stereo partly specified), 0.903 (inactive); as for `COc1cc2c(cc1OC)-c1[nH]nc(Nc3cccc(F)c3)c1C2`, 1.05 (inactive).
As to `CC(C)(C)NCC(O)COc1cccc2c1CC(O)C(O)C2` (stereo unspecified), the fold change is 0.89 (inactive).
Still for that read-out and setting: to `c1ccc2c3c([nH]c2c1)[C@H]1C2CCC([C@@H]4CCCN[C@H]24)N1CC3` (stereo partly specified) belongs 0.865 (inactive); to `CC12CCC3c4ccc(OC(=O)c5ccccc5)cc4CCC3C1CCC2O` (stereo unspecified), 0.833 (inactive); to `Oc1cccc(-c2nc(N3CCOCC3)c3sccc3n2)c1`, 0.851 (inactive).
Same read-out and setting: as for `CC(C)CC(=O)N[C@H](C(=O)NC(C(=O)NC(CC(C)C)[C@@H](O)CC(=O)N[C@@H](C)C(=O)N[C@@H](CC(C)C)[C@@H](O)CC(=O)O)C(C)C)C(C)C` (stereo partly specified), the figure is 0.937 (inactive); as for `CN1CC[C@]23c4ccccc4N[C@H]1[C@]21CCN(C)[C@H]3Nc2ccccc21`, 0.926 (inactive); as for `COc1c2ccoc2nc2c(OC)c(OC[C@@H](O)C(C)(C)O)ccc12`, 0.816 (inactive).
The same measure, in the same setting: as for `CC1OC(O[C@H]2/C=C/C=C/C=C/C=C/C=C/C=C/C=C/[C@H](C)[C@@H](O)[C@@H](C)[C@H](C)OC(=O)CC(O)CC(O)CCC(O)C(O)CC(O)CC3(O)C[C@H](O)C(C(=O)O)C(C2)O3)C(O)[C@H](N)C1O` (stereo partly specified), the figure is 0.94 (inactive); as for `C=Cc1c(C)c2cc3nc(cc4[nH]c(cc5nc(cc1[nH]2)C(C)=C5CCC(=O)O)c(CCC(=O)O)c4C)[C@@]1(C)C3=CC=C(C(=O)OC)C1C(=O)OC` (stereo partly specified), 0.97 (inactive).

Source of the values: PubChem BioAssay.
